The source of these data is PubChem BioAssay (NCATS).

Records with an inconclusive call do not appear. Values without a mark were called inactive. Calls of active or inactive are those of the source. The call rests on the fitted dose curve; in most records, active means well fitted inhibition curve with a large enough effect; inconclusive means small, poorly fitted or top-dose-only effect; inactive means flat fitted curve, though single readings scatter.

Experiment [1] has as its system CRL-7250. Briefly: Cytotoxic Profiling of Annotated Libraries Using Quantitative High-Throughput Screening (AID 1296008). On max response: on the % scale 0 is the no-effect control and ±100 the full control effect. As to conditions: Five cell lines viability, CellTiter-Glo ATP luminescence, 48-72 h; max response: hits give low values. The method in brief: (§1)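 Cells exposed to compounds for 48 or 72 hr at 37 degrees Celsius. Viability read as ATP-coupled luminescence with CellTiter-Glo after 10 min at room temperature.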
On the technique in general: Cellular ATP, detected with luciferase, serves as a proxy for viable cell number.

Experiment [2] has as its system HEK293. The description is as above. Conditions: Five cell lines viability, CellTiter-Glo ATP luminescence, 48-72 h; max response: hits give low values. A digest of the protocol:
as §1

Experiment [3] concerns HaCat. The description is as above. Conditions: Five cell lines viability, CellTiter-Glo ATP luminescence, 48-72 h; max response: hits give low values. The method in brief: as §1
Experiment [4] has as its system KB-3-1. The description is as above. As to conditions: Five cell lines viability, CellTiter-Glo ATP luminescence, 48-72 h; max response: hits give low values. The method in brief: as §1
For experiment [5], the system named is NIH3T3. The experiment is described as above. As to conditions: Five cell lines viability, CellTiter-Glo ATP luminescence, 48-72 h; max response: hits give low values. The method in brief:
as §1

The test system of experiment [6] is HB3. Briefly: qHTS profiling for inhibitors of Plasmodium falciparum proliferation (AID 504749). As to conditions: P. falciparum in erythrocytes, SYBR Green DNA, 72 h; series mostly up to 28.7 µM. The method in brief: (§2)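 Readout was DNA-dye fluorescence from lysed cultures, ex 485/em 535 nm. Parasitized red cells had grown 72 h with compound; data scaled between 0.29 uM artemisinin and DMSO wells and corrected using vehicle-only plates.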
A general note: qHTS replaces the single test concentration by a dilution series.

Experiment [7] concerns ICS. The experiment is described as above. As to conditions: P. falciparum in erythrocytes, SYBR Green DNA, 72 h; series mostly up to 28.7 µM. A digest of the protocol: as §2
Experiment [8] has as its system JCK. Described as above. Conditions: P. falciparum in erythrocytes, SYBR Green DNA, 72 h; series mostly up to 28.7 µM. The method in brief:
as §2

Experiment [9] concerns N140. The description is as above. As to conditions: P. falciparum in erythrocytes, SYBR Green DNA, 72 h; series mostly up to 28.7 µM. A digest of the protocol: as §2
The subject of experiment [10] is P93_24. Described as above. As to conditions: P. falciparum in erythrocytes, SYBR Green DNA, 72 h; series mostly up to 28.7 µM. The method in brief:
as §2

The subject of experiment [11] is P94_40. The experiment is described as above. As to conditions: P. falciparum in erythrocytes, SYBR Green DNA, 72 h; series mostly up to 28.7 µM. A digest of the protocol:
as §2

The subject of experiment [12] is PAD. The description is as above. As to conditions: P. falciparum in erythrocytes, SYBR Green DNA, 72 h; series mostly up to 28.7 µM. A digest of the protocol: as §2
In experiment [13] the test system is PC15. Described as above. As to conditions: P. falciparum in erythrocytes, SYBR Green DNA, 72 h; series mostly up to 28.7 µM. A digest of the protocol:
as §2

In experiment [14] the test system is PC26. The experiment is described as above. As to conditions: P. falciparum in erythrocytes, SYBR Green DNA, 72 h; series mostly up to 28.7 µM. The method in brief: as §2
Experiment [15] has as its system PC49. The experiment is described as above. As to conditions: P. falciparum in erythrocytes, SYBR Green DNA, 72 h; series mostly up to 28.7 µM. The method in brief:
as §2

Experiment [16] deals with SC27B. The experiment is described as above. Conditions: P. falciparum in erythrocytes, SYBR Green DNA, 72 h; series mostly up to 28.7 µM. A digest of the protocol:
as §2

Experiment [17] relates to TAB109. The description is as above. Conditions: P. falciparum in erythrocytes, SYBR Green DNA, 72 h; series mostly up to 28.7 µM. A digest of the protocol:
as §2

Experiment [18] deals with TAB113. Described as above. As to conditions: P. falciparum in erythrocytes, SYBR Green DNA, 72 h; series mostly up to 28.7 µM. A digest of the protocol:
as §2

Experiment [19] has as its system TAB165. The experiment is described as above. As to conditions: P. falciparum in erythrocytes, SYBR Green DNA, 72 h; series mostly up to 28.7 µM. The method in brief:
as §2

Experiment [20] deals with W2. The description is as above. Conditions: P. falciparum in erythrocytes, SYBR Green DNA, 72 h; series mostly up to 28.7 µM. The method in brief:
as §2
Further: nearly all actives have a fitted effect of over 60% in size.
Potency means the concentration at half of the fitted maximal effect.

In the case of `CCN1CCN(C(=O)N[C@@H](C(=O)N[C@@H]2C(=O)N3C(C(=O)O)=C(CSc4nnnn4C)CS[C@H]23)c2ccc(O)cc2)C(=O)C1=O`, the max response is 3.23% in experiment [1]; -4.75% in experiment [2]; -2.57% in experiment [3]; -4.94% in experiment [4]; -3.36% in experiment [5].

On to `N[C@H](C(=O)O)[C@@H](O)c1ccc(O)c(O)c1`, for which, in [1], the compound was called inactive. For the same compound, the max response was -0.734% in [2], 1.85% in experiment [3], -1.88% in experiment [4] and 0.856% in [5].

With `CCCCCCCCCCCCSCCOCCO`, the Potency result in experiment [6], in experiment [7], in [8], in [9], in experiment [10] and in [11] was “inactive” in each case. The Potency entry in experiment [12], in experiment [13], in experiment [14], in [15], in experiment [16] and in experiment [17] was “inactive” throughout. Further, the Potency entry in [18], in experiment [19] and in [20] was “inactive” in each case. Moreover, the max response in [1] was 2.82%; in experiment [2], -0.323%; in [3] it was 0.693%; in [4], 1.68%; in [5], -3.9%.

For the compound `CCCCNC(=O)NS(=O)(=O)c1ccc(N)cc1`, the Potency entry in experiment [6], in experiment [7], in experiment [8], in [9], in [10] and in [11] was “inactive” in each case. For the same compound, the Potency entry in experiment [12], in [13], in experiment [14], in [15], in experiment [16] and in experiment [17] was “inactive” in each case. Further, the Potency entry in experiment [18], in experiment [19] and in [20] was “inactive” each time. Further, the max response in [1] is -16.6%; in experiment [2] it was 2.1%; in [3], 3.3%; in [4], 10%; in experiment [5] it was -1.55%.

In the case of `Cc1cc(NS(=O)(=O)c2ccc(N)cc2)nc(C)n1`, the Potency result in [6], in experiment [7], in [8], in [9], in [10] and in experiment [11] was “inactive” in each case. For the same compound, the Potency result in [12], in experiment [13], in experiment [14], in [15], in [16] and in experiment [17] was “inactive” each time. Besides, the Potency entry in [18], in [19] and in experiment [20] was “inactive” each time. Besides, the max response was -3.14% in experiment [1], -0.689% in experiment [2], 15.3% in experiment [4] and 4.17% in experiment [5]. In addition, the compound was classed as inactive in experiment [3].

Regarding `CC(C)Cc1ccc(CC(=O)O)cc1`, the Potency result in experiment [6], in experiment [7], in experiment [8], in experiment [9], in [10] and in experiment [11] was “inactive” each time. Moreover, the Potency result in experiment [12], in [13], in [14], in [15], in [16] and in experiment [17] was “inactive” each time. Moreover, the Potency entry in [18], in experiment [19] and in experiment [20] was “inactive” in each case. Besides, the max response in experiment [1] was 2.76%; in [2], -6.81%; in experiment [3], -0.56%; in experiment [4], -9.62%; in experiment [5], 2.82%.

As to `Nc1ccc(C(=O)NCC(=O)O)cc1`, the Potency result in [6], in [7], in experiment [8], in experiment [9], in experiment [10] and in experiment [11] was “inactive” in each case. Further, the Potency result in experiment [12], in experiment [13], in experiment [14], in experiment [15], in [16] and in experiment [17] was “inactive” in each case. Also, the Potency entry in [18], in experiment [19] and in experiment [20] was “inactive” in each case. The max response in [1] was -1.17%; in experiment [2], 0.145%; in experiment [3], 0.603%; in [4] it was 28.3%; in [5], -6.17%.

Consider `C=C1c2cccc(O)c2C(O)=C2C(=O)[C@]3(O)C(O)=C(C(N)=O)C(=O)[C@@H](N(C)C)[C@@H]3[C@@H](O)[C@H]12`, for which the outcome in [1] and in experiment [5] was inactive. The max response was -1.35% in [2], -8.16% in [3] and -4.44% in [4].

For `NC(=S)N/N=C/c1cccnc1`, the Potency result in experiment [6], in experiment [7], in experiment [8], in experiment [9], in [10] and in experiment [11] was “inactive” throughout. Further, the Potency result in experiment [12], in [13], in [14], in experiment [15], in [16] and in [17] was “inactive” throughout. Moreover, the Potency entry in experiment [18] and in experiment [19] was “inactive” throughout. In addition, the max response in experiment [1] was -6.1%; in [2], -29.1%; in experiment [3], 1.46%; in experiment [4] it was 2.69%; in [5] it was 1.77%.

For the compound `CCCCN1C[C@H](O)[C@@H](O)[C@H](O)[C@H]1CO`, the max response is -12.1% in experiment [1]; -7.96% in [2]; -19.6% in [3]; 15.3% in experiment [4]; -2.42% in experiment [5].

With `O=C1C(=O)c2ccccc2C(O)=C1C1CCC(c2ccc(Cl)cc2)CC1` (stereo not drawn), the Potency in experiment [6] was 2.8 nM (active); in experiment [7], 2 nM (active); in experiment [8], 5.6 nM (active); in experiment [9] it was 5 nM (active); in experiment [10], 4 nM (active); in experiment [11] it was 7.1 nM (active). The Potency in experiment [12] was 4.5 nM (active); in experiment [13], 4.5 nM (active); in experiment [14], 5.7 nM (active); in experiment [15] it was 5 nM (active); in experiment [16] it was 0.7 nM (active); in experiment [17] it was 2.5 nM (active). The Potency was 2 nM (active) in experiment [18] and 10 nM (active) in experiment [19]. Also, the max response was 1.68% in [1]; 0.597% in experiment [2]; -2.46% in [3]; -5.6% in experiment [4]; 2.17% in experiment [5].

`NS(=O)(=O)c1cc2c(cc1Cl)NC(CC1CCCC1)NS2(=O)=O` (stereo not drawn): the max response in experiment [1] is -2.46%; in experiment [2] it was -7.58%; in [3], -5.14%; in experiment [4] it was 7.67%; in experiment [5] it was 2.98%.

As to `Nc1nc(Cl)nc2c1ncn2[C@@H]1O[C@H](CO)[C@@H](O)[C@@H]1F`, the Potency in experiment [1] was 596 nM (active); in [2], 1500 nM (active); in experiment [3], 1060 nM (active); in experiment [5], 1190 nM (active). In addition, in [4], the max response is 2.36%.

Take `CC(O)Cn1cnc2c1c(=O)n(C)c(=O)n2C` (stereo not drawn): the max response in experiment [1] was 2.85%; in experiment [2] it was 1.15%; in [3] it was -17.4%; in [4], 13.1%; in experiment [5], -9.57%.
